# Legend:
# Assay type in all cases: functional
# [1] = target: Solute carrier family 2, facilitated glucose transporter member 1 (Homo sapiens) (UniProt P11166); experiment: ST_JUDE_LEISH: Cytotoxicity at 2uM final concentration against transgenic Leishmania Mexicana promastigotes LmGLUT1 that are glucose transport deficient and complemented with the human glucose transporter GLUT1. Activity is measured by DNA content using SYBR green in vitro
# [2] = target: Hexose transporter 1 (Plasmodium falciparum) (UniProt O97467); experiment: ST_JUDE_LEISH: Cytotoxicity at 2uM final concentration against transgenic Leishmania Mexicana promastigotes LmPfHT that are glucose transport deficient and complemented with the Plasmodium falciparum hexose transporter. Activity is measured by DNA content using SYBR green in vitro
# [3] = target: Glucose transporter (Leishmania mexicana) (UniProt O61059); experiment: ST_JUDE_LEISH: Cytotoxicity at 2uM final concentration against transgenic Leishmania Mexicana promastigotes LmGT2 that are glucose transport deficient and complemented with the L. Mexicana glucose transporter 2. Activity is measured by DNA content using SYBR green in vitro
# Chain of Solute carrier family 2, facilitated glucose transporter member 1 (Homo sapiens) (P11166 whole entry): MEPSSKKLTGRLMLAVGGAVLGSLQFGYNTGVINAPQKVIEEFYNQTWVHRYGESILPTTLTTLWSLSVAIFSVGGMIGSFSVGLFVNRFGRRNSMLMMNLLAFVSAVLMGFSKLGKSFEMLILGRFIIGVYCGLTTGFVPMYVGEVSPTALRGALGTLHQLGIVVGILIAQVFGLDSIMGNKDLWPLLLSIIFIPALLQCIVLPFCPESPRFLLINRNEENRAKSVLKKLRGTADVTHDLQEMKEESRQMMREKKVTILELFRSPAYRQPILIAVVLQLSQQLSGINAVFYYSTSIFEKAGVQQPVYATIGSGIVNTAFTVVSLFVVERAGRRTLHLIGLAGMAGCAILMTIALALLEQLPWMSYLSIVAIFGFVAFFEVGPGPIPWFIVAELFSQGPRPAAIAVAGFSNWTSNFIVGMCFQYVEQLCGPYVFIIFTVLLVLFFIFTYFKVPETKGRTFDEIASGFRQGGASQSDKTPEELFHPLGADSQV
compound,measurement,setting,value
COc1ccc2nccc([C@@H](O)CN3CCC(NCCNc4ccccn4)CC3)c2c1,inhibition,[1],8.79%
same,inhibition,[2],9.69%
same,inhibition,[3],6.24%
CN(C)c1cc(NN=Cc2cc(Cl)ccc2O)nc(N(C)C)n1,inhibition,[1],4.76%
same,inhibition,[2],4.94%
same,inhibition,[3],2.54%
Cc1cccc(C(=O)Nc2ccnc(N3CCC(N(C)Cc4ccccc4)CC3)c2)c1,inhibition,[1],-1.46%
same,inhibition,[2],-0.98%
same,inhibition,[3],-0.83%
COc1ccc(C2C(C(=O)Nc3ccc4c(c3)OCO4)c3cc(OC)c(OC)cc3C(=O)N2C)cc1 (centres undefined),inhibition,[1],2.12%
same,inhibition,[2],1.73%
same,inhibition,[3],0.53%
Cn1ccnc1CNC(=O)c1ccc(-c2cccc(-c3nc4cc(F)ccc4[nH]3)c2)cc1,inhibition,[1],-2.64%
same,inhibition,[2],0.96%
same,inhibition,[3],1.38%
Cc1cc(C(=O)NC2CCN(Cc3ccccc3)CC2)ccc1-c1nc2ccc(C(F)(F)F)cc2[nH]1,inhibition,[1],3.67%
same,inhibition,[2],2.1%
same,inhibition,[3],3.25%
Cc1cc(Nc2cccc(C(F)(F)F)c2)nc(NCc2ccccc2)n1,inhibition,[1],29.6%
same,inhibition,[2],42.8%
same,inhibition,[3],10.1%
CC(C)(C)c1ccc(CN2CCCCC(NC(=O)c3cc(-c4ccccc4F)cs3)C2)cc1 (centres undefined),inhibition,[1],-1.83%
same,inhibition,[2],-0.56%
same,inhibition,[3],0%
CCC1(CC)N=C(N)N=C(N)C1c1ccc(Cl)c(Cl)c1 (centres undefined),inhibition,[1],-0.44%
same,inhibition,[2],0.07%
same,inhibition,[3],0.44%
O=C(/C=C/c1ccc(Cl)c(Cl)c1)NCCCCCN1CCC(NC(=O)Nc2ccc(Cl)c(Cl)c2)CC1,inhibition,[1],1.02%
same,inhibition,[2],-0.03%
same,inhibition,[3],0.09%
Cc1ccc2nc(C)n(C3CCN(C(=O)C4(c5ccccc5)CC4)CC3)c2c1,inhibition,[1],5.47%
same,inhibition,[2],6.02%
same,inhibition,[3],5.27%
COc1cc2nc(Nc3ccc4c(ccn4Cc4ccccc4)c3)nc(Nc3ccc4c(ccn4Cc4ccccc4)c3)c2cc1OC,inhibition,[1],1.55%
same,inhibition,[2],1.97%
same,inhibition,[3],3.43%
CCN(CCCN1CCCCC1)c1cc(C)nc(Nc2cc(F)cc(F)c2)n1,inhibition,[1],5.16%
same,inhibition,[2],4.98%
same,inhibition,[3],4.62%
Clc1ccc2c(N3CCN(CCN4CCN(c5ccnc6cc(Cl)ccc56)CC4)CC3)ccnc2c1,inhibition,[1],0.09%
same,inhibition,[2],0.23%
same,inhibition,[3],0.08%
CNCc1cccc(-c2ccc3ccnc(N)c3c2)c1,inhibition,[1],7.92%
same,inhibition,[2],10.7%
same,inhibition,[3],7.76%
Cn1cncc1-c1ccc2c(-c3ccsc3)cnc(N)c2c1,inhibition,[1],5.58%
same,inhibition,[2],6.85%
same,inhibition,[3],6.81%
Cc1cc(-c2nc3ccc(N4CCN(C)CC4)cc3[nH]2)nn1Cc1cc(Cl)ccc1OCC(C)C,inhibition,[1],1%
same,inhibition,[2],1.76%
same,inhibition,[3],0.44%
CCCCC(=O)NC(c1cccs1)c1cc(Cl)c2cccnc2c1O (centres undefined),inhibition,[1],8.63%
same,inhibition,[2],8.32%
same,inhibition,[3],5.17%
